Source: PubChem
Nrf2 inh: Nrf2 qHTS screen for inhibitors. 360,000 compounds, 2.1% hits. Potency, µM (series often up to 46 µM), for inactives: at the highest dose activity change, negative = inhibition, usual class: inhibitors. A549 ARE-Fluc reporter, luciferase luminescence, 18-24 h; note: % is set by controls: 0 for no effect and ±100 for the full control effect; nearly all actives have a fitted effect of over 60% in size
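Nrf2 activity is the BugLite luminescence, read 15 min after reagent at room temperature, following CellTiter-Fluor cytotoxicity readout (30 min, 37C). Compound titrations were applied for 18-24 h to 5000 A549 ARE_Fluc cells/well in 5% FBS OPTI-MEM.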
A549 tox: Nrf2 qHTS screen for inhibitors: counterscreen for cytotoxicity. AID 504648, 2011. 390,000 compounds, 0.16% hits. Potency, µM (titrated, usually from 46 µM), inactives show top-dose activity change, negative = cytotoxicity, usual class: inhibitors. A549 ARE-Fluc cells, CellTiter-Fluor viability, 18-24 h; note: % is set by controls: 0 for no effect and ±100 for the full control effect
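Cytotoxicity counterscreen: CellTiter-Fluor fluorescence was measured in A549 ARE_Fluc cells after 18-24 h of compound exposure in a concentration series. The subsequent BugLite luminescent read reports ARE-luciferase activity.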
Nrf2 activator: qHTS of Nrf2 Activators. 410,000 compounds, 0.31% hits. Potency, µM (top dose mostly 46.1 µM), inactives show at the highest dose activation, most hits filed as activators. AREc32 ARE-luciferase reporter (MCF7-derived line), luminescence, 24 h; note: % of control where 0% means no effect; nearly all actives have a fitted effect of over 65% in size
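Luminescent ARE reporter assay in AREc32_Fluc cells: overnight plating at 37 deg C, 24 hr compound incubation, Steady-Glo added, 30 min RT before reading.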
Pin1 inhibitor: qHTS Assay to Find Inhibitors of Pin1; Pin1 FP peptide displacement, HiFluor488, 10 min; Potency, µM (series often up to 115 µM), for inactives: at the top dose activity, negative = inhibition, most hits filed as inhibitors; 390,000 compounds, 0.009% hits; AID 504891, 2011; active = well fitted inhibition curve with a large enough effect in the polarisation, with a control signal flat, not every such curve was filed as active; inconclusive = small, poorly fitted or top-dose-only effect, or effect the other way, or a change in a side signal; inactive = no such curve, though single readings can be large or run the other way; the % refers to the polarisation; note: % is set by controls: 0 for no effect and ±100 for the full control effect
Target sequence (Q13526 whole entry, looked up): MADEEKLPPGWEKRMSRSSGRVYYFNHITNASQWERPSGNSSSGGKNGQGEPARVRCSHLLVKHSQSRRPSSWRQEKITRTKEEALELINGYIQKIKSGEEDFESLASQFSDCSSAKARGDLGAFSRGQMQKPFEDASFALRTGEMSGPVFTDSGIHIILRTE
Starred values were filed as active, the others as inactive; ? = inconclusive; nt = no result given; ! = not active in a repeat; [ ] = dose if it differs, or a comment. Shown are actives, neighbours in structure and some others; about 2.2% of the full set was active somewhere. Unless noted, calls come from the whole dose curve; as a rule, active = well fitted curve in the direction sought with a large enough effect; inconclusive = small, poorly fitted or top-dose-only effect, or another doubt; inactive = no such curve, though single readings can be large; an effect the other way counts as inactive or inconclusive. Potency is the fitted concentration of half-maximal effect.

SMILES	Nrf2 inh	A549 tox	Nrf2 activator	Pin1 inhibitor
Cc1oc(-c2ccc(Cl)cc2)nc1CSCC(=O)NCc1ccccc1Cl	nt	-3%	0%	-11%
COc1ccc(NC(=O)c2c(C)oc3ccc(O)c(CN4CCCCCC4)c23)cc1Cl	?	5%	0%	6%
CCOc1ccc(C(=O)Nc2nc3ccccc3[nH]2)cc1OCC	10µM*	-12%	7%	-2%
CC1=NN(c2nc3ccccc3[nH]2)C(=O)/C1=C/N(C)C	18µM*	-3%	0%	0%
CCn1c(C(=O)N2CCCC(C(=O)N3CCN(c4cc(C)ccc4C)CC3)C2)cc2sccc21 (stereo not given)	?	-2%	0%	14%
COc1ccccc1NC(=O)CSCC(=O)N1c2ccccc2CCc2ccccc21	18µM*	?	2%	0%
CC(=O)Nc1ccccc1OC1=N[S+](=O)([O-])c2ccccc21	11%	10%	nt	1%
Cc1ccc(NC(=O)Cn2cc(S(=O)(=O)N3CCN(c4ccccc4F)CC3)c3ccccc3c2=O)cc1F	2%	1%	0%	35%
COc1cc(OC)cc(-c2nnc3n2N=C(c2ccc(OC)cc2OC)CS3)c1	?	-15%	nt	24%
NS(=O)(=O)c1ccc(CCNC(=O)CN2CCN(c3ccc(F)cc3)CC2)cc1	16µM*	-11%	0%	-3%
COc1cccc(C2c3c(ncn(-c4ccc(Br)cc4)c3=N)Oc3ccc4ccccc4c32)c1 (stereo not given)	-13%	-16%	nt	64%
CC(C)n1cnc2c(NCc3ccccc3)cc(N[C@H](C)CO)cc21	?	23µM*	-3%	?
COc1ccc(C2=NS(=O)(=O)N(C)C(C(=O)N3CCc4ccccc4C3)=C2)cc1OC	15µM*	-28%	4%	20%
c1nc(NCCc2cnc[nH]2)c2ccc(-c3ccc4c(c3)OCO4)cc2n1	11%	18%	nt	6%
Cc1ccccc1CS(=O)(=O)c1nnc([C@H](Cc2ccccc2)NC(=O)OC(C)(C)C)o1	23µM*	-6%[1.84 µM]	-1%	1%
CC(=O)c1sc2nc(-c3cccs3)cc(C(F)(F)F)c2c1N	10%	12%	6.3µM*	?
Cc1ccc(-c2nc(CS(=O)CC(=O)N3CCN(c4cccc(Cl)c4)CC3)c(C)o2)cc1 (stereo not given)	23µM*	?	3%	?
Cc1noc(C)c1-c1ccc2ncnc(NCc3ccc(-c4ccccc4)cc3)c2c1	12µM*	-12%	nt	11%
CCN(CC)S(=O)(=O)c1ccc(NC2CCCc3ccccc32)nc1 (stereo not given)	15µM*	-13%	1%	44%
Cc1cc(C(=O)CSc2nc3ccc(Cl)cc3[nH]2)c(C)n1CC1CCCO1 (stereo not given)	13µM*	-27%	4%	9%
Cc1ccc2oc(C(=O)N(Cc3sccc3C)C3CCS(=O)(=O)C3)c(C)c2c1 (stereo not given)	23µM*	-15%	6%	4%
CCOc1ccc(-c2cc3nc(C4CCN(C(=O)OC(C)(C)C)CC4)c(C(=O)Nc4ccc(C)c(F)c4)cn3n2)cc1	15%	-9%	0%	6%
COc1ccc(C(=O)Nc2cccc([N+](=O)[O-])c2)cc1Br	?	-24%	3%	1%
c1nc(NCc2ccc3c(c2)OCO3)c2cc(-c3ccc4c(c3)OCCO4)ccc2n1	23µM*	2%	7%	8%
O=C(NCc1ccccc1Cl)c1ccc(CS(=O)(=O)c2ccc(Br)cc2)o1	23µM*	?	6%	?
SMILES	Nrf2 inh	A549 tox	Nrf2 activator	Pin1 inhibitor
C=CC[n+]1c(-c2ccc(Cl)cc2Cl)csc1Nc1c(C)n(C)n(-c2ccccc2)c1=O	?	-19%	2%	5%
Cc1c(CC(=O)O)c(=O)oc2cc3c(cc12)CCC(C)(C)O3	-13%	2%	1%	0%
Cc1ccc(Nc2nc(N)nc(CCl)n2)cc1	12%	-4%	?	5%
CCc1cccc(CC)c1NC(=O)C1SC(=Nc2ccccc2C)C(c2nc3ccccc3s2)=C1N (stereo not given)	15µM*	-22%	1%	47%
COc1ccc([N+](=O)[O-])cc1NC(=O)CSc1ccc2ccccc2c1	18µM*	-16%	?	7%
Cc1cccc(C)c1NC(=O)c1cc(S(=O)(=O)N2CCc3ccccc32)cn1C	6%	6%	-1%	10%
O=C(CSc1nnc(-c2ccc(Cl)cc2)c(-c2ccc(Cl)cc2)n1)NC1CCCC1	nt	1%	5%	9%
